This passage reports growth results from PubChem BioAssay (NCI).

This is part of a sample that, as a whole, favours compounds with a hit. Of some 83,000 tested, about 20% had one in any assay.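 Testing used 96-well plates and a 48-hour single-concentration exposure. Example: -40 means 40% of the starting cells died.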 Activity calls are given as the source filed them. The calls were made as follows: active = growth percent below 10; inactive = the rest.

For the test, the system named is HL-60(TB) leukemia. As to the kind of experiment: NCI-60 one-dose screen, 48 h (100 = growth as untreated, 0 = no growth, -100 = all killed). Particulars: 10 µM unless noted.
Take `Oc1ccc(C(c2ccc(O)cc2)c2ccc(Br)cn2)cc1`: the growth was 106% (inactive).
As to `COc1cc([C@@H]2c3cc4c(cc3C(O[C@@H]3O[C@@H]5CO[C@@H](c6cccs6)OC5[C@H](O)[C@H]3O)C3COC(=O)[C@@H]32)OCO4)cc(OC)c1O` (stereo not given in full), the growth is -21.7% (active).
As to `NC(=S)Nc1cccc(O)c1`, the growth is 98.6% (inactive).
In the case of `C=C(C)[C@@H]1CC[C@]2(C(N)=O)CC[C@]3(C)[C@H](CC[C@@H]4[C@@]5(C)C/C(=C/c6cccnc6)[C@H](O)C(C)(C)[C@@H]5CC[C@]43C)[C@@H]12`, the growth is 0.0883% [100 µM] (active).
For `CN(C)Cc1ccc(C(=O)Nc2ccc3ncnc(Nc4ccc(Oc5cccc(F)c5)c(Cl)c4)c3c2)cc1`, the growth is -41.7% (active).
With `CC(C)(C)c1cn2cccc(C(=O)N3CCN(CC(=O)Nc4ccc(Cl)cc4C(=O)c4ccccc4Cl)CC3)c2n1`, the growth was -32.4% (active).
In the case of `COc1ccc(-c2nc3sccn3c2-c2cc(-c3cc(OC)c(OC)c(OC)c3)on2)cc1`, the growth is 23.5% (inactive).
Consider `COc1cc2c(cc1-c1c(C)noc1C)ncc1nc(C3CC3)n([C@H](C)COC(F)F)c12`, for which the growth was 31% (inactive).
To `COc1cc(-c2ccc(-[n+]3nc(-c4ccc([N+](=O)[O-])cc4)nn3-c3ccc([N+](=O)[O-])cc3)c(OC)c2)ccc1-[n+]1nc(-c2ccc([N+](=O)[O-])cc2)nn1-c1ccc([N+](=O)[O-])cc1` belongs 14.2% (inactive); to `COc1ccc(-c2c[nH]c(C(=O)O)c2-c2cc(OC)c(OC)c(OC)c2)cc1`, -13.8% (active); to `COC(c1ccccc1)C(Br)C(=O)c1ccccc1` (stereo not given), 79.1% (inactive).
As for `CCOC(=O)c1nnn(-c2ccccc2)c1C1=CN(C)CCC1`, the growth is 84.4% (inactive).
The figure for `COc1ccc2c(c1)c(-c1ccc(-c3cn(C)c4ccc(OC)cc34)o1)cn2C` is -23% (active); for `CC(=O)OCCC(C)CCC=C(C)C` (stereo not given) it is 108% (inactive); for `COc1cccc(C2CC(=O)Nc3cc4c(cc32)OCO4)c1OC` (stereo not given) it is 93.7% (inactive).
As to `COc1ccccc1Nc1nc(-c2cc3cccc(C(F)(F)F)c3oc2=O)cs1`, the growth is -5.62% (active).
To `CC(=O)c1cc(O)ccc1O` belongs 62.1% (inactive); to `CCN1/C(=C/C=C/c2n(-c3ccccc3)c3ccc(-c4nc5ccccc5s4)cc3[n+]2CC)N(c2ccccc2)c2ccc(-c3nc4ccccc4s3)cc21`, 6.43% (active).
To `COc1ccc(C(=O)CCC(=O)O)cc1` belongs 98.6% (inactive); to `O=C(Nc1ccccc1Cl)c1c[nH]c(=O)c(-c2ccc(N3CCCOC4(CC4)C3)cc2)c1`, 28.3% (inactive); to `CC(C)(O)C(=O)O`, 103% (inactive).
The figure for `Oc1c(CN2CCC(N3CCOCC3)CC2)cc(Cc2cc(CN3CCC(N4CCOCC4)CC3)c(O)c3ncccc23)c2cccnc12` is -5.88% (active); for `N#CSCC1CC(O)(c2ccccc2)CC(c2ccc(Cl)cc2)O1` (stereo not given) it is -30.9% (active); for `OCCN1CCN(CCCN2c3ccccc3Sc3ccc(C(F)(F)F)cc32)CC1` it is 32.7% (inactive).
For `CC1=NN(c2cccc(Cl)c2)C(=O)/C1=C\c1cn(-c2nc(N3CCOCC3)nc(N3CCOCC3)n2)c2ccccc12`, the growth is 99.1% (inactive).
The figure for `COc1cc(/C=C/C(=O)c2cccc(-n3cc(-c4cc(OC)c(OC)c(OC)c4)[nH]c3=O)c2)cc(OC)c1OC` is -18.5% (active); for `Cc1cc2c(cc1C)[n+](Cc1ccc3ccccc3c1)cn2Cc1ccc2ccccc2c1` it is -60% (active).
The figure for `CCOC(=O)N[C@H]1CCc2cc(OC)c(OC)c(OC)c2-c2ccc(SC)c(=O)cc21` is -28.9% (active); for `COc1cc(NC(=O)NCc2ccco2)ccc1-c1ccc(NC(=O)NCc2ccco2)cc1OC` it is 57.4% (inactive).
The figure for `CC[C@@H](c1ccc2cc(OC)ccc2c1)C(C)(C)C(=O)F` is 104% (inactive); for `Nc1c(C(=O)Nc2ccccc2)sc2nc3c(cc12)CN(C(=O)OCc1ccccc1)CC3` it is 17.1% (inactive).
Regarding `CC1CCN(C(=O)CSc2nc3sc4c(c3c(=O)[nH]2)CCCC4)CC1`, the growth was 102% (inactive).
The figure for `O=NN(C(=O)NC1CCC(C(=O)O)CC1)C1CCC(C(=O)O)CC1` (stereo not given) is 112% (inactive); for `O=C1/C=C/[C@@H](O)[C@@H]2C[C@@H](O)C[C@H]2/C=C/CCC[C@H]([C@@H](O)CO)O1` it is 101% (inactive).
To `O=C1c2ccccc2C2N1CCC1CCc3ccccc3N12` (stereo not given) belongs 104% (inactive); to `Cn1c2ccccc2c2nn(Cc3ccccc3)c(=O)nc21`, 110% (inactive).
With `O=C(Nc1ccc(Cl)cc1)C1=NCCCCN1`, the growth is 96.6% (inactive).
To `Clc1nc(Cl)c2ncn(CCOCCn3cnc4c(Cl)nc(Cl)nc43)c2n1` belongs -70.6% (active); to `Cc1ccsc1C(NC(=O)c1ccccc1)c1cc(Cl)c2cccnc2c1O` (stereo not given), 12.4% (inactive); to `O=C(NCc1ccc2c(c1)OCO2)NCC1CCCC(CNC(=O)NCc2ccc3c(c2)OCO3)C1` (stereo not given), 108% (inactive).
